# High-throughput results from PubChem BioAssay.
# CF NFkB block – inhibitors of cystic fibrosis induced NF-kB. inhibition, % at 5 µM. 0.86% of 360,000 active. KKLEB NF-kB-GFP reporter, PAF-induced, GFP fluorescence overnight. AID 588850;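 active = at least 50% inhibition at 5 µM, scaled per plate between neutral and stimulator controls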;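 note: PAF is a Pseudomonas aeruginosa culture filtrate used as stimulus; plate controls were PAF-stimulated DMSO wells for no effect and unstimulated DMSO wells for full effect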
# TROY signal inh – inhibitors of TROY-dependent NF-kB signaling | 0.98% of 360,000 active | inhibition, % at 10 µM | AID 1347056 | Q293 LMP1-TROYcd NF-kB luciferase reporter, 4 h;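 active = compounds whose plate-normalised and pattern-corrected inhibition of the luciferase reporter signal at the single screening dose is 50% or more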
# Peg3 promoter – inhibitors of Peg3 promoter; inhibition, % at 20 µM; 1.7% of 360,000 active; HeLa PEG-Prom luciferase reporter, luminescence, overnight;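 active = inhibition of at least 50% at 20 µM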
# KKLEB cytotox – counter-screen for CF NF-kB inhibitors: cytotoxicity. KKLEB CF airway cells viability, ATPlite luminescence, overnight; hits give low values; cells stimulated with P. aeruginosa culture filtrate. activity change (cytotoxicity), % at 5 µM. 0.36% of 360,000 active;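 active = corrected activity change at or below -50% at 5 µM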
# HIF-2a block – HIF-2a inhibition; 786-0 RCC cells HIF-2a reporter, luciferase luminescence, overnight; AID 624352; 0.72% of 360,000 active; inhibition, % at 18.8 µM;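 active = inhibition of the luminescence signal of 40% or more relative to plate controls, in a single-dose primary screen at 18.75 µM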
# TWEAK-Fn14 inh – blocks TWEAK-Fn14 interaction in a reporter cell assay; 2% of 360,000 active; TWEAK-stimulated Fn14 reporter cells, luciferase luminescence, 8 h; inhibition, % at 10 µM; in the data active = inhibition above about 50%
# CF NFkB inh conf – confirmation of cystic fibrosis induced NF-kB inhibitors; shares compounds with CF NFkB block; KKLEB CF airway cells, PAF-induced NF-kB-GFP fluorescence, overnight; inhibition, % at 5 µM; 64% of 1,300 active; AID 602472; in the data active = inhibition above about 40%;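 note: stimulus PAF is a Pseudomonas aeruginosa filtrate and not platelet activating factor; plate controls were DMSO wells with stimulus for no effect and unstimulated DMSO wells for full effect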
# * hit, by the source's call; x = no result shown. A selection: hits, their analogues and other compounds. The true share with any hit is near 4%.
SMILES,CF NFkB block,TROY signal inh,Peg3 promoter,KKLEB cytotox,HIF-2a block,TWEAK-Fn14 inh,CF NFkB inh conf
COc1ccc(-c2cnc(N)nc2-c2ccc(OC)cc2O)cc1,56*,22,13,-13,31,46,51*
COc1ccc(C2=Nn3c(nnc3-c3ccncc3)SC2)cc1,72*,33,5,-33,11,46,76*
Cc1ccnc(NC(=O)c2ccc([N+](=O)[O-])o2)c1,51*,14,-66,3,-138,0,20
COc1ccc(N(C(=O)Cn2nnc(-c3ccc(F)cc3)n2)C(C)C(=O)NC2CCCC2)cc1 (centres undefined),17,2,21,-4,15,-23,x
O=C(Cc1ccc(Br)cc1)Nc1ccc2[nH]ncc2c1,53*,9,5,-45,17,1,15
COc1cccc(-c2cnc(C(O)c3cccc(OC)c3)[nH]2)c1 (centres undefined),-2,-9,-21,10,-74,-20,x
CC(=O)OCC(=O)C1(O)CCC2C3CC(C)C4=CC(=O)C=CC4(C)C3C(O)CC21C (centres undefined),65*,18,-18,45,18,4,4
Cc1ccc(CCC(=O)Nc2ncc(Cc3cccc(Cl)c3Cl)s2)o1,52*,28,31,-32,31,18,78*
CC(C)CC1NC(=S)N(Cc2ccccc2)C1=O (centres undefined),58*,2,99*,-17,-11,-3,10
CCOC(=O)c1ccc(NC(=O)NCc2ccccn2)cc1,-62,-40,-8,32,-13,8,x
Cc1ccc(S(=O)(=O)N(C)C[C@@H]2Oc3ccc(NC(=O)CCC(F)(F)F)cc3CC(=O)N([C@@H](C)CO)C[C@@H]2C)cc1,53*,31,9,-18,9,0,43*
O=C(O)c1cnc(-c2ccccc2)nc1Sc1cccc(Cl)c1,-8,6,12,15,7,10,x
C=C(c1ccc2nc(NC(=O)OC)[nH]c2c1)c1cccs1,62*,-14,-177,-14,-198,34,96*
CCCS(=O)(=O)NC(=O)C1(C)CCN(C(=O)Cc2ccc(OC)cc2)C1 (centres undefined),4,11,3,6,7,2,x
CN1CCN(C(=O)C[C@@H]2CC[C@@H]3[C@H](COC[C@@H](O)CN3Cc3cccc(Cl)c3)O2)CC1,x,x,x,x,3,x,x
CCOc1ccc(C2C(C#N)=C(N)SC(N)=C2C#N)cc1OCC,5,16,14,2,2,2,x
Cn1c(Oc2ccc(Cl)cc2)c(C=O)c2ccccc21,51*,29,37,-16,31,64*,70*
Cc1n[nH]c(C)c1CCc1nc2c3ccccc3nc(SCC(=O)Nc3ccccc3F)n2n1,13,-10,20,-10,18,28,x
Cc1cc(C)cc(OCC(=O)NNC(=O)c2ccccn2)c1,5,-15,32,7,3,4,x
CCOC(=O)c1c(C)cc2c(CO)n[nH]c(=O)c2c1C,51*,20,27,-14,10,29,48*
CC(C)c1ccc(NC(=O)Nc2nc(CN)cs2)cc1,5,-58,-270,6,-52,-19,x
Nc1nc(N)nc(-c2ccc(Cl)c(Cl)c2)n1,79*,-3,-302,-12,-233,60*,91*
Cc1cc(C)c2nc(-c3ccncc3)cc(C(=O)N3CCN(Cc4ccccc4Cl)CC3)c2c1,-5,8,21,-15,-13,7,x
CC(=O)c1c(C)n(-c2ccc(C)cc2C)c2ccc(O)cc12,65*,22,14,-10,34,58*,69*
Clc1cccc(Cl)c1C[n+]1ccc2ccccc2c1,15,-1,3,-30,12,14,x
Cn1cc([N+](=O)[O-])c(C(=O)Nc2ccc(C3CCCCC3)cc2)n1,52*,-40,-35,-24,-124,0,-175
Cc1ccc2c(c1)/C(=C/c1ccccc1F)C(=O)N2,-8,-29,12,10,21,11,x
